Assay [1] in a line: P-glycoprotein substrates identified in KB-8-5-11 adenocarcinoma cell line, qHTS therapeutic library screen (AID 1346987). Also: nearly all actives have a fitted effect of over 65% in size. Also: potency is read from the fitted curve at half-maximal effect. A digest of the protocol:
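P-gp-mediated resistance screen: KB-8-5-11 cells treated 72 h with compounds in dose-response. CellTiter-Glo viability.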

Assay [2] in a line: NS1 protein of Zika virus - qHTS assay to identify small molecule inhibitors in human HEK 293 cells (AID 1347053). Also: series mostly up to about 46 µM; nearly all actives have a fitted effect of over 55% in size. Summed up:
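HEK 293 cells, seeded 20 h at 37 C, were pretreated with compound 1 h, then infected with ZIKV MR766 (MOI = 0.5) for 24 h. NS1 was read by TR-FRET with two anti-NS1 antibodies, normalized to uninfected and infected wells.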

Assay [3] can be described thus: qHTS of pediatric cancer cell lines to identify multiple opportunities for drug repurposing: Primary screen for SJ-GBM2 cells (AID 1347091). A digest of the protocol: (§1)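 Cell viability, CellTiter-Glo luminescence; 500-1,000 cells/well, 8- or 11-point titration, 48 h compound exposure at 37 degrees C, 5% CO2. Controls: DMSO neutral, bortezomib 2.3 µM final as positive.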

Assay [4] can be described thus: qHTS of pediatric cancer cell lines to identify multiple opportunities for drug repurposing: Primary screen for A673 cells (AID 1347092). Also: nearly all actives have a fitted effect of over 45% in size. Summed up: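 Cell viability of A673 measured by CellTiter-Glo ATP luminescence after 48 hours compound exposure. Dilution series spanned 0.78 nM to 46 µM (MIPE, 11-point) or 0.59 nM to 46 µM (NPC, 8-point); bortezomib 2.3 uM positive control.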

Assay [5] is described as follows: qHTS of pediatric cancer cell lines to identify multiple opportunities for drug repurposing: Primary screen for SK-N-MC cells (AID 1347093). Also: series mostly up to about 46 µM. A digest of the protocol:
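Metabolically active cells were quantified by ATP-dependent luminescence (CellTiter-Glo, 15 min at room temperature) following 48 h treatment. Cells had been plated at 500-1,000 per well and settled for 5 h beforehand.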

Assay [6] in a line: qHTS of pediatric cancer cell lines to identify multiple opportunities for drug repurposing: Primary screen for BT-37 cells (AID 1347094). Also: series mostly up to about 57 µM. Summed up: (§2)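 Primary screen of approved and investigational compounds on cells in growth media at 37 degrees C, 5% CO2. MIPE set at 11-point and NPC set at 8-point dilutions; viability scored by ATP-based luminescence at 48 hours.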
Assay [7] can be described thus: qHTS of pediatric cancer cell lines to identify multiple opportunities for drug repurposing: Primary screen for NB-EBc1 cells (AID 1347095). Summed up:
as §2

A short description of assay [8]: qHTS of pediatric cancer cell lines to identify multiple opportunities for drug repurposing: Primary screen for U-2 OS cells (AID 1347096). Also: nearly all actives have a fitted effect of over 50% in size. Summed up: (§3)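 Cells (500-1,000/well) rested 5 h, then received compounds for 48 h; metabolically active cells were measured by CellTiter-Glo luminescence. Final concentrations spanned up to 46 µM (MIPE, 11-point) or 0.59 nM-46 µM (NPC, 8-point) in primary screens, 11-point in follow-ups.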

Assay [9] in a line: qHTS of pediatric cancer cell lines to identify multiple opportunities for drug repurposing: Primary screen for Saos-2 cells (AID 1347097). Also: nearly all actives have a fitted effect of over 40% in size. Also: potency is read from the fitted curve at half-maximal effect. Summed up:
as §2

The nature of assay [10]: qHTS of pediatric cancer cell lines to identify multiple opportunities for drug repurposing: Primary screen for NB1643 cells (AID 1347099). Also: nearly all actives have a fitted effect of over 50% in size. A digest of the protocol: as §2
Assay [11] is described as follows: qHTS of pediatric cancer cell lines to identify multiple opportunities for drug repurposing: Primary screen for LAN-5 cells (AID 1347100). A digest of the protocol: as §3
Assay [12] is described as follows: qHTS of pediatric cancer cell lines to identify multiple opportunities for drug repurposing: Primary screen for DAOY cells (AID 1347090). Also: series mostly up to about 46 µM; nearly all actives have a fitted effect of over 55% in size. A digest of the protocol:
as §1

A short description of assay [13]: qHTS of pediatric cancer cell lines to identify multiple opportunities for drug repurposing: Primary screen for SK-N-SH cells (AID 1347098). Also: nearly all actives have a fitted effect of over 65% in size. Summed up: as §3

“And” between values parts separate entries of the source, which are not always exact repeats. Equal entries are not always repeated. Inconclusive results are not listed. The source made the active and inactive calls. Calls follow the shape of the dose curve; as a rule, active = well fitted curve in the direction sought with a large enough effect; inconclusive = small, poorly fitted or top-dose-only effect, or another doubt; inactive = no such curve, though single readings can be large; an effect the other way counts as inactive or inconclusive.

`c1ccc(CN(CC2=NCCN2)c2ccccc2)cc1`: the Potency result in assay [1], in assay [2], in [3], in assay [4], in assay [5] and in [6] was “inactive” in each case. Moreover, the Potency result in assay [7], in assay [8], in [9], in [10] and in assay [11] was “inactive” each time.
In the case of `NC(=O)NC(=O)Cc1ccccc1`, the Potency entry in [1], in assay [2], in assay [3], in assay [5], in [7] and in assay [8] was “inactive” each time. The Potency entry in [9], in assay [10] and in assay [11] was “inactive” in each case.
Take `CC(=O)Oc1c(C)c(C)c2c(c1C)CC[C@@](C)(CCC[C@H](C)CCC[C@H](C)CCCC(C)C)O2`: the Potency result in assay [1], in [2], in [12], in assay [3], in assay [4] and in assay [5] was “inactive” each time. Further, the Potency result in [6], in assay [7], in [8], in assay [9], in assay [13] and in [10] was “inactive” each time. Also, in [11], the Potency result is “inactive”.
With `CC/C=C(\C(=O)N[C@@H]1C(=O)N2C(C(=O)OCOC(=O)C(C)(C)C)=C(COC(N)=O)CS[C@H]12)c1csc(N)n1`, the Potency result in assay [1], in assay [2], in assay [12], in assay [3], in assay [4] and in [5] was “inactive” in each case. For the same molecule, the Potency result in [6], in [7], in assay [8], in assay [9], in assay [13] and in assay [10] was “inactive” throughout. For the same molecule, the Potency result in assay [11] is “inactive”.
In the case of `[Cl][In]([Cl])[Cl]`, the Potency entry in [1], in [2], in assay [12], in [3], in assay [7] and in assay [8] was “inactive” each time. For the same molecule, the Potency entry in assay [13], in assay [10] and in [11] was “inactive” in each case. The Potency in assay [9] is 8.63 µM (active).
On to `O=c1cc[nH]c(=O)[nH]1`, for which the Potency result in assay [1], in assay [2], in assay [12], in [3], in assay [4] and in [5] was “inactive” in each case. For the same molecule, the Potency entry in assay [6], in assay [7], in assay [8], in assay [9], in [13] and in [10] was “inactive” each time. In addition, the Potency entry in [11] was “inactive”.
Regarding `Oc1ccc(C(O)CNCCCCCCNCC(O)c2ccc(O)c(O)c2)cc1O` (stereo unspecified), the Potency entry in [1], in [2], in assay [12], in assay [3], in assay [5] and in assay [6] was “inactive” each time. In addition, the Potency entry in assay [7], in assay [8], in assay [9], in assay [13] and in assay [10] was “inactive” in each case.
In the case of `O=C1O[C@H]([C@@H](O)CO)C(O)=C1O`, the Potency result in assay [1], in [2], in assay [12], in assay [3], in [4] and in assay [5] was “inactive” throughout. Moreover, the Potency result in assay [6], in [7], in assay [8], in assay [9], in assay [10] and in assay [11] was “inactive” each time.
Take `CC(=O)CCC(=O)O`: the Potency entry in assay [1], in [2], in assay [3], in [4], in assay [5] and in assay [6] was “inactive” each time. Further, the Potency result in assay [7], in assay [8], in [9], in [13], in assay [10] and in assay [11] was “inactive” throughout.
For `O=C(O)COc1nn(Cc2ccccc2)c2ccccc12`, the Potency result in assay [1], in assay [2], in assay [12], in [3], in [4] and in [5] was “inactive” throughout. The Potency entry in assay [6], in assay [7], in assay [8], in [9], in assay [13] and in assay [10] was “inactive” each time. For the same molecule, in [11], the Potency entry was “inactive”.
For `C[C@]12CC[C@@H]3c4ccc(O)cc4CC[C@H]3[C@@H]1CC[C@@H]2OC(=O)CCC1CCCC1`, the Potency in assay [1] was 6.51 µM (active) and 8.2 µM (active). In addition, the Potency entry in assay [2], in [4], in assay [5], in assay [13] and in assay [10] was “inactive” in each case.
As for `CCCOC(=O)c1ccccc1`, the Potency entry in [1], in assay [2], in assay [12], in [3], in assay [4] and in [5] was “inactive” throughout. Also, the Potency result in assay [6], in assay [7], in [8], in assay [9], in [13] and in assay [10] was “inactive” throughout. For the same molecule, the Potency result in [11] is “inactive”.

Source of the values: PubChem BioAssay (NCATS).
